Assay results published in PubChem BioAssay (NCI).
This is part of a sample that, as a whole, favours compounds with a hit. Of some 79,000 tested, about 15% had one in any assay. Calls of active or inactive are those of the source. No stated cut-off is given here; in the data, active means growth inhibition above about 70%; inactive means the rest.

Legend:
[1] = NCI Yeast Anticancer Drug Screen. Data for the sgs1 strain (AID 173);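 further: 0% = growth of vehicle-only control cultures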; settings: S. cerevisiae sgs1 mutant, hits give high values
Procedure, shortened: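 Vehicle-treated cultures served as reference for growth inhibition of a yeast strain altered in DNA damage repair or cell cycle control after compound exposure.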

[2] = NCI Yeast Anticancer Drug Screen. Data for the mlh1 rad18 strain (AID 175); settings: S. cerevisiae mlh1 rad18 strain growth inhibition, hits give high values
Procedure, shortened: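 Inhibition values reflect reduced growth of mutant yeast versus vehicle-treated controls following compound exposure; the mutations affect DNA damage repair.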

[3] = NCI Yeast Anticancer Drug Screen. Data for the rad52 strain (AID 147);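 further: 0% = growth of vehicle-treated control cultures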; settings: S. cerevisiae rad52 mutant growth inhibition, hits give high values
Procedure, shortened: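 Inhibition of yeast growth, referenced to vehicle controls, was the measured output for a strain with defective DNA damage repair.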

[4] = NCI Yeast Anticancer Drug Screen. Data for the wt1 strain (AID 149);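 further: 0% = growth of vehicle-treated wt1 cultures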; settings: S. cerevisiae wt1 strain (SPY 50644) growth inhibition, hits give high values
Procedure, shortened: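 Using yeast strain wt1, compound-induced growth inhibition was determined against vehicle-treated cultures.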

[5] = NCI Yeast Anticancer Drug Screen. Data for the rad50EPP+ strain (AID 151);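 further: 0% = growth of vehicle-treated control cultures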; settings: S. cerevisiae rad50 mutant strain, hits give high values
Procedure, shortened: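 Genetically defined yeast (rad50EPP+, DNA damage repair alteration) is grown with compound, and inhibition of growth is expressed relative to vehicle-treated controls.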

[6] = NCI Yeast Anticancer Drug Screen. Data for the rad50 strain (AID 155);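 further: 0% = growth of vehicle-only cultures of the same strain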; settings: S. cerevisiae rad50 strain growth inhibition, hits give high values
Procedure, shortened: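 Relative growth inhibition (compound vs vehicle) was measured in yeast with a defined repair-gene alteration.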

[7] = NCI Yeast Anticancer Drug Screen. Data for the mec2-1 strain (AID 157); settings: S. cerevisiae mec2-1 strain, hits give high values
Procedure, shortened: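 Each compound was tested on mec2-1 yeast, a strain altered in DNA damage repair or cell cycle control. Growth inhibition is reported relative to vehicle.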

[8] = NCI Yeast Anticancer Drug Screen. Data for the rad14 strain (AID 159);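 further: 0% = growth of vehicle-treated control cultures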; settings: S. cerevisiae rad14 strain growth inhibition, hits give high values
Procedure, shortened: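 Screen for anticancer potential: a yeast strain altered in DNA damage repair is grown with compound, and reduced growth is quantified against vehicle controls.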

[9] = NCI Yeast Anticancer Drug Screen. Data for the sgs1 mgt1 strain (AID 161);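 further: 0% = growth of cultures given vehicle only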; settings: S. cerevisiae sgs1 mgt1 strain, hits give high values
Procedure, shortened: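 Genetically altered yeast, compound exposure, growth inhibition relative to vehicle.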

[10] = NCI Yeast Anticancer Drug Screen. Data for the CLN2oe strain (AID 163);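 further: 0% = growth of vehicle-only control cultures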; settings: S. cerevisiae CLN2oe strain, hits give high values
Procedure, shortened: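 First, the altered yeast strain was treated with each compound; second, its growth was measured; finally, inhibition was derived by comparison with vehicle controls.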

[11] = NCI Yeast Anticancer Drug Screen. Data for the cln2 rad14 strain (AID 165);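 further: 0% = growth equal to vehicle treated cultures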; settings: S. cerevisiae cln2 rad14 strain, hits give high values
Procedure, shortened: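 Test compounds were added to cln2 rad14 yeast cultures; inhibition of growth was then determined by comparison with vehicle treatment.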

[12] = NCI Yeast Anticancer Drug Screen. Data for the bub3 strain (AID 167); settings: S. cerevisiae bub3 mutant strain, hits give high values
Procedure, shortened: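 Screening used yeast with an engineered genetic alteration affecting cell cycle control. Compound-exposed cultures were compared with vehicle cultures, and reduced growth was taken as inhibition.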

[13] = NCI Yeast Anticancer Drug Screen. Data for the wt2 strain (AID 169);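 further: 0% = growth of vehicle-treated yeast cultures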; settings: S. cerevisiae wt2 strain growth inhibition, hits give high values
Procedure, shortened: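 The panel's yeast strains carry defined changes in DNA repair or cell cycle genes. Each strain is grown with compound, and growth loss is scored relative to vehicle.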

[14] = NCI Yeast Anticancer Drug Screen. Data for the mlh1 strain (AID 171);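 further: 0% = growth of vehicle-treated control cultures of the same strain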; settings: S. cerevisiae mlh1 strain growth inhibition, hits give high values
Procedure, shortened: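 Inhibition values reflect reduced yeast growth in the presence of compound, referenced to vehicle controls, using a strain chosen for its alteration in DNA repair or cell cycle control.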

[15] = NCI Yeast Anticancer Drug Screen. Data for the rad18 strain (AID 177); settings: S. cerevisiae rad18 mutant growth inhibition, hits give high values
Procedure, shortened: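 Steps: expose repair-mutant yeast to compound; measure growth; express as inhibition relative to vehicle control.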

[16] = at 5.0 µM (retest, dose inferred, filed as 0.5)
[17] = at 50.0 µM (retest, dose inferred, filed as 5.0)

Measured: growth inhibition

Cc1ccc(S(=O)(=O)Oc2cc(Cl)c(Cl)cc2Cl)cc1
inactive: [1]; at 33.0 µM 0% | [1]; at 100.0 µM 12% | [2]; [16] 18% | [2]; [17] 53% | [2]; at 50.0 µM 2.3%

O=C(CCCN1CCC(O)(c2ccc(Cl)cc2)CC1)c1ccc(F)cc1
active: [6]; [17] 99% | [6]; at 50.0 µM 82.8% | [7]; [17] 100% | [7]; at 50.0 µM 77.7% | [8]; at 11.0 µM 78% | [8]; at 33.0 µM 83% | [8]; at 100.0 µM 86% | [9]; [17] 100% | [9]; at 50.0 µM 91.4% | [11]; [17] 99% | [11]; at 50.0 µM 70.8% | [12]; [17] 99% | [2]; [17] 99%
inactive: [3]; at 1.2 µM 13% | [3]; at 3.7 µM 6% | [3]; at 11.0 µM 27% | [3]; at 33.0 µM 31% | [3]; at 100.0 µM 38% | [4]; at 1.2 µM 0% | [4]; at 3.7 µM 7% | [4]; at 11.0 µM 13% | [4]; at 33.0 µM 23% | [4]; at 100.0 µM 14% | [5]; at 1.2 µM -3% | [5]; at 3.7 µM -4% | [5]; at 11.0 µM -6% | [5]; at 33.0 µM -6% | [5]; at 100.0 µM 0% | [6]; at 1.2 µM 24% | [6]; at 3.7 µM -8% | [6]; [16] 58% | [6]; at 11.0 µM 69% | [6]; at 33.0 µM 64% | [6]; at 100.0 µM 69% | [7]; at 1.2 µM 19% | [7]; at 3.7 µM 19% | [7]; [16] 33% | [7]; at 11.0 µM 29% | [7]; at 33.0 µM 36% | [7]; at 100.0 µM 41% | [8]; at 1.2 µM 50% | [8]; at 3.7 µM 69% | [9]; [16] 60% | [10]; at 1.2 µM 27% | [10]; at 3.7 µM 31% | [10]; at 11.0 µM 37% | [10]; at 33.0 µM 44% | [10]; at 100.0 µM 49% | [11]; [16] 43% | [12]; at 1.2 µM 38% | [12]; at 3.7 µM 41% | [12]; [16] 48% | [12]; at 11.0 µM 39% | [12]; at 33.0 µM 51% | [12]; at 50.0 µM 66.2% | [12]; at 100.0 µM 59% | [13]; at 1.2 µM 0% | [13]; at 3.7 µM 21% | [13]; at 11.0 µM 18% | [13]; at 33.0 µM 24% | [13]; at 100.0 µM 24% | [14]; at 1.2 µM 11% | [14]; at 3.7 µM 16% | [14]; at 11.0 µM 27% | [14]; at 33.0 µM 34% | [14]; at 100.0 µM 44% | [1]; at 1.2 µM 15% | [1]; at 3.7 µM 23% | [1]; at 11.0 µM 46% | [1]; at 33.0 µM 43% | [1]; at 100.0 µM 52% | [2]; [16] 35% | [2]; at 50.0 µM 66% | [15]; at 1.2 µM 37% | [15]; at 3.7 µM 37% | [15]; at 11.0 µM 44% | [15]; at 33.0 µM 58% | [15]; at 100.0 µM 64%

Cc1cc(S(=O)(=O)/N=C(/NN)NNc2cccc(C(F)(F)F)n2)c(S)cc1Cl
inactive: [3]; at 1.2 µM 1% | [3]; at 3.7 µM -1% | [3]; at 11.0 µM -2% | [3]; at 33.0 µM -4% | [3]; at 100.0 µM 23% | [4]; at 1.2 µM 0% | [4]; at 3.7 µM -2% | [4]; at 11.0 µM -2% | [4]; at 33.0 µM -7% | [4]; at 100.0 µM 10% | [5]; at 1.2 µM -8% | [5]; at 3.7 µM -24% | [5]; at 11.0 µM -28% | [5]; at 33.0 µM -52% | [5]; at 100.0 µM -50% | [6]; at 1.2 µM 0% | [6]; at 3.7 µM -2% | [6]; [16] 1% | [6]; at 11.0 µM -3% | [6]; at 33.0 µM -3% | [6]; [17] 52% | [6]; at 50.0 µM -7.1% | [6]; at 100.0 µM 10% | [7]; at 1.2 µM 0% | [7]; at 3.7 µM 2% | [7]; [16] -7% | [7]; at 11.0 µM -3% | [7]; at 33.0 µM -7% | [7]; [17] 8% | [7]; at 50.0 µM 7.75% | [7]; at 100.0 µM 16% | [8]; at 1.2 µM -1% | [8]; at 3.7 µM -1% | [8]; at 11.0 µM 1% | [8]; at 33.0 µM -1% | [8]; at 100.0 µM 14% | [9]; [16] -10% | [9]; [17] 44% | [9]; at 50.0 µM 30.6% | [10]; at 1.2 µM 3% | [10]; at 3.7 µM 1% | [10]; at 11.0 µM -2% | [10]; at 33.0 µM -12% | [10]; at 100.0 µM 3% | [11]; [16] 4% | [11]; [17] 25% | [11]; at 50.0 µM 41.5% | [12]; at 1.2 µM 4% | [12]; at 3.7 µM 1% | [12]; [16] -4% | [12]; at 11.0 µM -3% | [12]; at 33.0 µM -4% | [12]; [17] 47% | [12]; at 50.0 µM -17.4% | [12]; at 100.0 µM 12% | [13]; at 1.2 µM 0% | [13]; at 3.7 µM -2% | [13]; at 11.0 µM -3% | [13]; at 33.0 µM -5% | [13]; at 100.0 µM 18% | [14]; at 1.2 µM -3% | [14]; at 3.7 µM -2% | [14]; at 11.0 µM -4% | [14]; at 33.0 µM -5% | [14]; at 100.0 µM 19% | [1]; at 1.2 µM -1% | [1]; at 3.7 µM 1% | [1]; at 11.0 µM -2% | [1]; at 33.0 µM -1% | [1]; at 100.0 µM 25% | [2]; [16] 21% | [2]; [17] 52% | [2]; at 50.0 µM 19.6% | [15]; at 1.2 µM 0% | [15]; at 3.7 µM -1% | [15]; at 11.0 µM -6% | [15]; at 33.0 µM -3% | [15]; at 100.0 µM 16%
